SMILES strings stand for the structures. Hit rate of the full screen: of about 52,000 compounds, about 4,300 (8.3%) were called active. Rule as the data show it: active = survival mostly below about 52% (no sharp cut-off); inactive = mostly above about 56%. What follows is part of a selection rich in actives, with near analogues and random picks from the rest.

The test system of this assay is DeltatarO mutant. The assay can be described thus: S. aureus survival, RN4220 and DeltatarO strains – OD600, teichoic acid synthesis inhibitors, primary screen (AID 463173). The settings on record: S. aureus RN4220 wild type/DeltatarO growth, OD600, 18 h, active compounds read low, screened at 18.75 µg/mL (by protocol).
With `COc1ccccc1-c1nc(SCC(=O)c2ccc(Cl)cc2)n[nH]1`, the survival was 175% (inactive).
As for `Cc1cc(C)c(S(=O)(=O)NCC(c2ccco2)S(=O)(=O)c2cccs2)c(C)c1` (stereo not given), the figure is 25% (active); as for `COc1cc(Cl)c(NC(=O)c2cc(S(=O)(=O)N3CCCCC3)c[nH]2)c(OC)c1`, 119% (inactive).
As for `O=C(COc1ccccc1)Nc1nnc2n1CCS2`, the figure is 86% (inactive); as for `Nc1c(C(=O)Nc2ccccc2)nnn1Cc1ccc(F)cc1Cl`, 99% (inactive); as for `COc1ccc(S(=O)(=O)n2nc(C)c(S(=O)(=O)N3CCCCCC3)c2C)cc1C`, 81% (inactive).
As to `CC(Oc1ccc(F)cc1)C(=O)Nc1cc(-c2ccc(F)c(F)c2)no1` (stereo not given), the survival was 59% (inactive).
Then `CCc1ccccc1N1CC(c2nc3ccccc3n2CCC2CCCCC2)CC1=O` (stereo not given), with 10% (active); and `COc1ccc(/C=C/c2nc(C#N)c(N3CCCCCC3)o2)cc1OC`, with 45% (active); and `Cc1ccc(CNC(=O)c2ccc3c(c2)CCN3S(=O)(=O)c2ccccc2)cc1`, with 37% (active).
As for `CC(Sc1nc(-c2ccccc2)cc(C(F)(F)F)n1)C(=O)NN1CCCCC1` (stereo not given), the figure is 72% (inactive); as for `O=C(C1CCN(S(=O)(=O)c2ccc(Br)s2)CC1)N1CCN(c2ccc(F)cc2)CC1`, 87% (inactive).
For the compound `N#Cc1c(C(F)(F)F)cc(-c2ccc(F)cc2)nc1SCC(=O)Nc1ccccc1`, the survival is 72% (inactive).
Consider `CC(C)c1ccc(Cc2cn3cc(-c4cc5ccccc5oc4=O)nc3s2)cc1`, for which the survival was 56% (inactive).
As for `Cc1ccc(CN(Cc2ccco2)C(=O)c2ccccc2Br)o1`, the figure is 47% (inactive).
On to `Cc1ccc(-c2nc(S(=O)(=O)c3ccc(C)cc3)c(SCC(=O)c3ccccc3)o2)cc1`, for which the survival was 52% (inactive).
For `COc1ccc(N(C)C(=O)c2oc(=O)c3ccccc3c2-c2ccc(C)cc2)c(OC)c1`, the survival is 97% (inactive).
Then `COc1ccc(-c2noc(-c3ccc(N4CCN(c5ccc(OC)cc5)CC4)c([N+](=O)[O-])c3)n2)cc1`, with 47% (inactive); and `CCCOC(=O)C1=C(C)OC23OC(N)=C(C#N)C12C(=O)c1ccccc13` (stereo not given), with 80% (inactive); and `CC(C)CSc1nnc(-c2ccccc2)c(-c2ccccc2)n1`, with -8% (active).
As for `COC(=O)c1ccc(NC(=O)C2(S(=O)(=O)c3ccc(C)cc3)CC2)cc1`, the figure is 134% (inactive); as for `CCOc1c(Cl)cc(CNc2ccc3[nH]c(=O)[nH]c3c2)cc1OC`, 95% (inactive).
As for `Cc1cccc(N2CC(c3nc4ccccc4n3CCC3CCCCC3)CC2=O)c1` (stereo not given), the figure is 31% (active); as for `COc1ccc(-c2nc3sc(CCNC(=O)c4cc(OC)c(OC)c(OC)c4)c(C)n3n2)cc1`, 83% (inactive).
As to `Cc1ccccc1C(=O)Nc1ccc(S(=O)(=O)N2CCC(c3nc4ccccc4s3)CC2)cc1`, the survival is 40% (active).
Then `COc1cc(OC)cc(C(=O)Nc2ccc3oc(-c4ccc(Cl)cc4)nc3c2)c1`, with 50% (active); and `COc1cccc(C(=O)COC(=O)c2cc(-c3cccs3)nc3ccccc23)c1`, with 54% (inactive).
Then `CCc1cccc(NC(=O)c2cc3c(s2)-c2ccccc2OC3)c1`, with 83% (inactive).
As for `Cc1ccc2oc(-c3cccc(NC(=O)c4cccc5c(Br)cccc45)c3)nc2c1`, the figure is 153% (inactive); as for `COc1ccc(S(=O)(=O)N(CCc2ccccc2)CC(=O)NCc2ccccc2)cc1OC`, 62% (inactive); as for `CCOc1ccccc1-c1nc(-c2ccc(-c3ccccc3)nc2OCC)no1`, 4% (active).
Take `COc1cccc(C(=O)NCC(c2ccc3c(c2)OCO3)N2CCN(C)CC2)c1` (stereo not given): the survival is 112% (inactive).
Then `COc1ccc2oc(=O)c(-c3nnc(-c4ccc(C)cc4)o3)cc2c1`, with 138% (inactive); and `CN(C)c1ccc(-c2cc(-c3ccccc3)c(C#N)c(N)n2)cc1`, with 105% (inactive); and `CCOC(=O)C(CC)N1CCN(Cc2ccc(F)cc2)C(=O)C1=O` (stereo not given), with 85% (inactive).
Then `Cc1ccc(CNC(=O)CC(C)S(=O)(=O)c2cc3c(cc2C)NC(=O)CO3)cc1` (stereo not given), with 89% (inactive).
Then `Cc1ccc(CNC(=O)c2sc3nc4n(c(=O)c3c2C)CCCC4)cc1`, with 80% (inactive).
Consider `N#CC1=C(N)c2ccccc2CC12CCCCC2`, for which the survival is 31% (active).
As for `CCCN1CCc2nc(N3CCN(c4ncccn4)CC3)ncc2C1`, the figure is 75% (inactive); as for `O=C(c1ccc2c(c1)N(Cc1ccccc1)C(=O)c1ccccc1S2(=O)=O)N1CCCCCC1`, 70% (inactive); as for `O=S(=O)(c1cccc(Cl)c1)n1c(/C=C/c2ccccc2Cl)nc2ccccc21`, 68% (inactive).
Then `CCc1ccc(-c2nn(CC(=O)NC3CCCC3)c3c2cnc2ccc(F)cc23)cc1`, with 105% (inactive); and `O=C(COc1ccccc1)OCc1cc(=O)n2nc(-c3cccs3)sc2n1`, with 88% (inactive).
As for `COc1cccc2cc(-c3csc(-c4ccc(Cl)cc4)n3)c(=O)oc12`, the figure is 99% (inactive); as for `Cc1ccc(CCNc2nc3c(S(=O)(=O)c4ccccc4)nnn3c3ccsc23)cc1`, 62% (active); as for `Cc1cc(C)cc(Nc2cc(C(=O)NC3CCCCC3)c3ccccc3n2)c1`, 116% (inactive).
Regarding `COc1ccc(NC(=O)Cn2nnc(C(=O)Nc3ccc(C)c(F)c3)c2N)cc1Cl`, the survival is 118% (inactive).
As for `Cc1cc(C)cc(OC(C)C(=O)Nc2nonc2-c2ccc(Br)cc2)c1` (stereo not given), the figure is 14% (active); as for `CC(=O)Nc1cc(-c2ccccc2)nn1Cc1cccc(Cl)c1`, 57% (inactive); as for `Cc1cc(C)nc(N2CCCC(C)C2)n1` (stereo not given), 87% (inactive).
As for `COC(=O)c1ccc(Cl)cc1NC(=O)N(Cc1ccc(OC)cc1)C1CCN(C(C)=O)CC1`, the figure is -5% (active); as for `CCN(c1ccc(Cl)cc1)S(=O)(=O)c1nnc(NC(=O)c2ccco2)s1`, 67% (inactive); as for `O=C(c1ccc2c(c1)OCO2)c1cn(Cc2ccc(Cl)cc2)c2ccc(F)cc2c1=O`, 55% (active).
As for `Cc1ccc(NC(=O)C2CCCN(c3ncnc4c3nc3n4CCCCC3)C2)c(Br)c1` (stereo not given), the figure is 87% (inactive); as for `CCNc1nc2ccccc2s1`, 72% (inactive); as for `Cc1cc(C)c2oc(-c3ccc(NC(=O)COc4ccccc4C)cc3)nc2c1`, 67% (inactive).
`CCCCOC(=O)OC1CCS(=O)(=O)C1` (stereo not given): the survival was 66% (inactive).
Then `CCOC(=O)c1c(C)n(-c2ccccc2)c2ccc(OC(=O)c3ccccc3NC(=O)C(C)(C)C)cc12`, with 55% (inactive); and `CC(C)CCn1c(=O)c2sccc2n2c(CCCC(=O)NCCc3ccccc3)nnc12`, with 68% (inactive).
Then `Cc1ccc(C(=O)Nc2nnc(S(=O)(=O)N(C)Cc3ccc(Cl)cc3)s2)cc1`, with 99% (inactive); and `Cc1cc(OC(C)C(=O)Nc2sc3c(c2C(N)=O)CCCC3)ccc1Cl` (stereo not given), with 59% (inactive); and `Cc1ccc(NC(=O)COc2ccc3oc4c(c3c2)CCCC4)c(C)c1`, with 88% (inactive).
Then `COc1ccc(CCNC(=O)CCCn2nc(C)c3sc4ccccc4c3c2=O)cc1OC`, with 83% (inactive); and `O=C(c1ccco1)c1cn(CCOc2ccc(F)cc2)c2ccccc12`, with 99% (inactive).
As for `Cc1cc(Nc2cccc(F)c2)n2nc(-c3ccco3)nc2n1`, the survival is 89% (inactive).
As for `CC(C)(CO)C(O)C(=O)NN` (stereo not given), the survival was 84% (inactive).
On to `O=C(Cn1ncc2c3ccccc3n(Cc3ccc(F)cc3)c2c1=O)NC1CCCCCC1`, for which the survival is 80% (inactive).
Then `CCOC(=O)c1ccc(-n2c(C)nc3c(cnn3-c3ccc(Cl)cc3)c2=O)cc1`, with 67% (inactive); and `COc1cccc(-c2ccc3c(N)c(C(=O)c4ccc(Br)cc4)sc3n2)c1`, with 28% (active); and `COc1ccc(-c2nc3ccccc3o2)cc1NC(=O)c1ccc(-c2cccc(Cl)c2C)o1`, with 58% (inactive).
Then `Cc1ccc(Cn2c(CNC(=O)CCc3ccccc3)nc3cccnc32)cc1`, with 97% (inactive); and `Cc1ccc(NC(=O)c2ccc(CN3CC(=O)N4CCCCC4C3=O)cc2)cc1` (stereo not given), with -5% (active); and `O=S(=O)(c1ccccc1)c1nc(-c2ccc(F)cc2)oc1NCc1ccccc1`, with 67% (inactive).
As for `CC(Oc1ccc(F)cc1)C(=O)N1CCC(c2nc3ccccc3s2)CC1` (stereo not given), the figure is 58% (inactive).
`Cc1cc(C)c(S(=O)(=O)Nc2cc(-c3cn4ccccc4n3)ccc2C)cc1C`: the survival is 56% (inactive).
In the case of `Cc1ccc(-c2cc(C(=O)Oc3ccccc3)c3cc(C)ccc3n2)cc1`, the survival is 76% (inactive).
With `COc1ccc(CCNC(=O)c2c(Nc3ccccc3C)sc(C(=O)c3ccccc3)c2N)cc1OC`, the survival was 66% (inactive).
As for `Cc1ccc(NC(=O)C2CCN(S(=O)(=O)c3c(C)noc3C)CC2)cc1C`, the figure is 91% (inactive); as for `Cc1cc(=O)n(Cc2ccccc2)c2c1c(C)nn2-c1ccccc1`, 89% (inactive); as for `CC(C)CCNC(=O)Cn1c(-c2cccs2)cc2cc(F)ccc21`, 94% (inactive).
Then `CC1CCN(C(=O)c2cc(-c3ccc(Br)cc3)on2)CC1`, with 51% (inactive); and `Cc1ccc(OCC(=O)OCc2cc(=O)n3nc(C4CCCCC4)sc3n2)cc1`, with 120% (inactive); and `CCOC(=O)c1c(-c2ccc(OC)cc2)oc2ccc(OCc3ccc(Br)cc3)cc12`, with 63% (inactive).
As for `CCOC(=O)c1cccc(NC(=O)c2cn(-c3cccc(OC)c3)c(=O)c3ccccc23)c1`, the figure is 60% (inactive); as for `CC(C)Cn1c(SCC(N)=O)nc2ccccc2c1=O`, 97% (inactive); as for `CCC(Cc1ccccc1)NC(=O)c1cccc(Nc2nc3ccccc3nc2-n2nc(C)cc2C)c1` (stereo not given), 63% (inactive).
Consider `Cc1cccc(NC(=O)c2cnn(-c3ccccc3)c2-n2cccc2)c1C`, for which the survival is 77% (inactive).
`COCCN(Cc1ccc(C)c(Br)c1)S(=O)(=O)c1ccc2[nH]c(=O)ccc2c1`: the survival is 20% (active).
Then `COc1ccc(CNC(=O)CCc2nc(-c3ccc(OC)cc3)no2)cc1`, with 96% (inactive).
As for `O=C(CSc1nc(=O)n(CCN2CCOCC2)c2c1CCC2)Nc1ccc(F)cc1F`, the figure is 124% (inactive).
In the case of `Cc1cc(C)c(NC(=O)c2cc(S(=O)(=O)NCCC3=CCCCC3)ccc2F)c(C)c1`, the survival was 85% (inactive).
Then `C=Cc1ccc(Cn2c(C(=O)O)c(CNCc3ccccc3)c3ccc(C)cc32)cc1`, with 120% (inactive).
As for `CCOC(=O)C1CCCN(C(=O)c2cc3c(=O)n(C)c4ccccc4c3s2)C1` (stereo not given), the figure is 44% (active).
In the case of `COc1ccccc1OCc1nc(-c2cccc(C)c2)no1`, the survival is -3% (active).
As for `O=C(Cn1ncc2c3ccccc3n(Cc3ccc(Cl)cc3)c2c1=O)NC1CCCCCC1`, the figure is 96% (inactive).
